According to the supplement of paper PMC10338343:
± gives the standard deviation.

System: MILI (PIWIL2) piRISC loaded with L1MC piRNA (26 nt)
Assay: pre-steady-state target cleavage rate (min^-1); guide: L1MC piRNA 5'p-UAACUAAAUACUAUGCAAGCUGUAGG; higher = faster piRNA-guided slicing of the target
Details: auxiliary factor: 500 nM mouse GTSF1
Procedure, shortened: (§1)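 Cleave-'n-Seq reactions paired 0.1 nM transcribed, DNA-blocked target RNA library with 1 nM active affinity-purified piRISC holding one synthetic guide, plus or minus 500 nM GTSF1 partner protein, in HEPES–potassium acetate buffer at 33 °C for 0–8 or 0–960 min. After sequencing of uncleaved targets and normalisation to depth and weakly complementary targets, the pre-steady-state cleavage rate was taken from a burst-and-steady-state fit. Three trials were pooled, and k3 was capped at 0.0001 min^-1.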

Sequence	pre-steady-state target cleavage rate
UCCUGGAACAGCUUGCAUAGUUUUUAGUAA	0.0664 ± 0.015
UCCUGCUAGAGCUUCCAUAGUAUUUAGUUA	0.246 ± 0.047
UCCUGGAUGUGCUUGACAUAGUAUUUAGUUA	0.0338 ± 0.009
UCCUGGAUCAGCUUGCAUAGUAUUUUCAAA	0.0677 ± 0.013
UCCUGGUACAGCUUGCAAAGUAUUUAGAAA	0.0181 ± 0.0094
UCCUCCUACAGCUUGCAUAGUUAUUAGUAA	0.031 ± 0.011
UCCUGCUACAGCUUGCAUAGUAUUUUCUUA	0.0484 ± 0.01
UCCUGGUACAUGCUUGCAUAGUAUUUAGUUA	0.131 ± 0.018
UCCUCCUAGAGCUUGCAUAGUAUUUAGAUA	0.123 ± 0.025
UCCUCCUUCAGCUUGCAUAGUUUUUAGUUA	0.0603 ± 0.0091
UCCUGGAUGUGCUAGCAUAGUAUUUAGUUA	0.125 ± 0.013
UCCUCCUACACCUUGCAUAGUAUUUACAAA	0.127 ± 0.032
UCCUGCUACAGCUUGCAUAGCAUUUAGUUA	0.141 ± 0.022
UCCUGGAACAGCUUGCAUAGUAUAUUGUUA	0.153 ± 0.029
UCCUCCUACAGCUUGCAUAGAAUUUUGUUA	0.0525 ± 0.013
UCCUGCUACUGCUUGCAUAGUAUUUAGUAA	0.146 ± 0.034
UCCUGCUAGAGCUUGCAUAGAAUUUAGUUA	0.0404 ± 0.0063
UCCUCCUACAGCUUGCAUAGUAUUUUAGUUA	0.273 ± 0.019
UCCUCCUACACCUUGCAUACUAUUUAGUUA	0.0962 ± 0.025
UCCUGGUACAGCUAGCAUAGUAUUAAGUUA	0.198 ± 0.032

Sequence	pre-steady-state target cleavage rate
UCCUGGAUGUGCUUGCCUAGUAUUUAGUUA	0.0942 ± 0.011
UCCUGGAACAGCUUGCAUAGUUAUUAGUAA	0.0204 ± 0.0084
UCCUCCUUGAGCUUGCAUAGUAUUUACAAA	0.0856 ± 0.023
UCCUCCAACAGCUUGCAUAGAAUUUAGUUA	0.07 ± 0.014
UCCUCCUUCAGCUUGCAUAGUAUUUUCAAA	0.115 ± 0.022
UCCUGGUACUGCUUGCAUAGUAUAUAGUUA	0.168 ± 0.044
UCCUGGAUCAGCUUGCAUUGUAUUUAGUAA	0.144 ± 0.014
UCCUGGUACAGCUUGCAUAGUAUUGAGUUA	0.155 ± 0.032
UCCUGCUACAGCUUGCAUAGUAUUUACGUUA	0.21 ± 0.023
UCCUGGUAAGCUUGCAUAGUAUUUAGUUA	0.273 ± 0.017
UCCUGCUACAGCUUGGAUAGUAAUUAGUUA	0.204 ± 0.021
UCCUGCUACAGCUUGCAUAGUAUGUUAGUUA	0.164 ± 0.036
UCCUGGAUGAGCUUGCAUUGUAUUUAGAAA	0.0178 ± 0.0069
UCCUGCUACUGCUUGCAAAGUAUUUAGUUA	0.0928 ± 0.013
UCCUGGAUGAGCUUGCAUAGUAUUUCGUUA	0.0995 ± 0.028
UCCUGGUACAGCUUGCAUACUAUUUAGUAA	0.0573 ± 0.023
UCCUCCUACAGCUUGCAUACUAUUUACAAA	0.0449 ± 0.012
UCCUCCUACAGCUUGCAUAGUAUUUAGAUUA	0.122 ± 0.022
UCCUCCUACAGGAUGCAUAGUAUUUAGAAA	0.0838 ± 0.015
UCCUCCUAGAGCUUCCAUAGUAUUUAGUUA	0.0812 ± 0.025

Same assay, conditions: auxiliary factor: none (no GTSF1)

Sequence	pre-steady-state target cleavage rate
UCCUGGUACAUGCUUGCAUAGUAUUUAGUUA	0.00627 ± 0.0036
UCCUCCUUCAGCUUGCAUAGUUUUUAGUUA	0.00556 ± 0.0016
UCCUGGAUGUGCUAGCAUAGUAUUUAGUUA	0.00747 ± 0.0023
UCCUCCUACAGCUUGCAUAGUAUUUUAGUUA	0.0124 ± 0.0038
UCCUGGUACAGCUAGCAUAGUAUUAAGUUA	0.00537 ± 0.0026
UCCUGGAUGUGCUUGCCUAGUAUUUAGUUA	0.012 ± 0.003
UCCUGCUACAGCUUGCAUAGUAUUUACGUUA	0.00615 ± 0.0025
UCCUGGUAAGCUUGCAUAGUAUUUAGUUA	0.0137 ± 0.0032
UCCUGCUACUGCUUGCAAAGUAUUUAGUUA	0.00523 ± 0.0021

System: EfPiwi piRISC loaded with L1MC piRNA (26 nt)
Assay: pre-steady-state target cleavage rate (min^-1); auxiliary factor: 500 nM Ephydatia muelleri Gtsf1; guide: L1MC piRNA 5'p-UAACUAAAUACUAUGCAAGCUGUAGG; MIWI and MILI are mouse PIWI proteins and EfPiwi is from a freshwater sponge; tags in brackets are library labels; higher = faster piRNA-guided slicing of the target
Details: not given
Procedure, shortened: as §1

Sequence	pre-steady-state target cleavage rate
UCCUGGAACAGCUUGCAUAGUUUUUAGUAA	0.00724 ± 0.0029
UCCUGCUAGAGCUUCCAUAGUAUUUAGUUA	0.00239 ± 0.0017
UCCUGGAUGUGCUUGACAUAGUAUUUAGUUA	0.0797 ± 0.03
UCCUGGAUCAGCUUGCAUAGUAUUUUCAAA	0.00307 ± 0.0027
UCCUGGUACAGCUUGCAAAGUAUUUAGAAA	0.00656 ± 0.0038
UCCUCCUACAGCUUGCAUAGUUAUUAGUAA	0.00524 ± 0.0028
UCCUGCUACAGCUUGCAUAGUAUUUUCUUA	0.00359 ± 0.002
UCCUGGUACAUGCUUGCAUAGUAUUUAGUUA	0.0077 ± 0.0034
UCCUCCUAGAGCUUGCAUAGUAUUUAGAUA	0.0043 ± 0.0018
UCCUCCUUCAGCUUGCAUAGUUUUUAGUUA	0.00713 ± 0.0023
UCCUGGAUGUGCUAGCAUAGUAUUUAGUUA	0.00573 ± 0.0027
UCCUCCUACACCUUGCAUAGUAUUUACAAA	0.00304 ± 0.0025
UCCUGCUACAGCUUGCAUAGCAUUUAGUUA	0.00521 ± 0.0016
UCCUGGAACAGCUUGCAUAGUAUAUUGUUA	0.00533 ± 0.0022
UCCUCCUACAGCUUGCAUAGAAUUUUGUUA	0.00325 ± 0.0016
UCCUGCUACUGCUUGCAUAGUAUUUAGUAA	0.00464 ± 0.0016
UCCUGCUAGAGCUUGCAUAGAAUUUAGUUA	0.0043 ± 0.0014
UCCUCCUACAGCUUGCAUAGUAUUUUAGUUA	0.0456 ± 0.014
UCCUCCUACACCUUGCAUACUAUUUAGUUA	0.00578 ± 0.0029
UCCUGGUACAGCUAGCAUAGUAUUAAGUUA	0.00476 ± 0.0024

Sequence	pre-steady-state target cleavage rate
UCCUGGAUGUGCUUGCCUAGUAUUUAGUUA	0.00934 ± 0.0027
UCCUGGAACAGCUUGCAUAGUUAUUAGUAA	0.00454 ± 0.0037
UCCUCCUUGAGCUUGCAUAGUAUUUACAAA	0.00316 ± 0.0022
UCCUCCAACAGCUUGCAUAGAAUUUAGUUA	0.00468 ± 0.0016
UCCUCCUUCAGCUUGCAUAGUAUUUUCAAA	0.00259 ± 0.0024
UCCUGGUACUGCUUGCAUAGUAUAUAGUUA	0.01 ± 0.0048
UCCUGGAUCAGCUUGCAUUGUAUUUAGUAA	0.00441 ± 0.0018
UCCUGGUACAGCUUGCAUAGUAUUGAGUUA	0.00418 ± 0.0024
UCCUGCUACAGCUUGCAUAGUAUUUACGUUA	0.00429 ± 0.002
UCCUGGUAAGCUUGCAUAGUAUUUAGUUA	0.0168 ± 0.0044
UCCUGCUACAGCUUGGAUAGUAAUUAGUUA	0.00773 ± 0.0024
UCCUGCUACAGCUUGCAUAGUAUGUUAGUUA	0.00247 ± 0.002
UCCUGGAUGAGCUUGCAUUGUAUUUAGAAA	0.00384 ± 0.0021
UCCUGCUACUGCUUGCAAAGUAUUUAGUUA	0.00588 ± 0.0023
UCCUGGAUGAGCUUGCAUAGUAUUUCGUUA	0.00352 ± 0.0019
UCCUGGUACAGCUUGCAUACUAUUUAGUAA	0.00327 ± 0.0023
UCCUCCUACAGCUUGCAUACUAUUUACAAA	0.0038 ± 0.0031
UCCUCCUACAGCUUGCAUAGUAUUUAGAUUA	0.0103 ± 0.0044
UCCUCCUACAGGAUGCAUAGUAUUUAGAAA	0.00396 ± 0.0014
UCCUCCUAGAGCUUCCAUAGUAUUUAGUUA	0.00302 ± 0.0014
